# Measured values from ChEMBL document CHEMBL1961873, “Compounds: GSK PKIS; Assays: Nanosyn kinase panel” (2012).
# Columns and labels:
# [1] = target: Fibroblast growth factor receptor 4 (Homo sapiens) (UniProt P22455); details: at 1 µM;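 note: reported figure is the averaged percent inhibition of FGFR4, from the GSK PKIS kinase screening panel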
# [2] = target: Tyrosine-protein kinase Fgr (Homo sapiens) (UniProt P09769); details: at 0.1 µM
# [3] = target: Tyrosine-protein kinase Fgr (Homo sapiens) (UniProt P09769); details: at 1 µM
# [4] = target: Vascular endothelial growth factor receptor 1 (Homo sapiens) (UniProt P17948); details: at 0.1 µM
# Chain of Vascular endothelial growth factor receptor 1 (Homo sapiens) (P17948 whole entry): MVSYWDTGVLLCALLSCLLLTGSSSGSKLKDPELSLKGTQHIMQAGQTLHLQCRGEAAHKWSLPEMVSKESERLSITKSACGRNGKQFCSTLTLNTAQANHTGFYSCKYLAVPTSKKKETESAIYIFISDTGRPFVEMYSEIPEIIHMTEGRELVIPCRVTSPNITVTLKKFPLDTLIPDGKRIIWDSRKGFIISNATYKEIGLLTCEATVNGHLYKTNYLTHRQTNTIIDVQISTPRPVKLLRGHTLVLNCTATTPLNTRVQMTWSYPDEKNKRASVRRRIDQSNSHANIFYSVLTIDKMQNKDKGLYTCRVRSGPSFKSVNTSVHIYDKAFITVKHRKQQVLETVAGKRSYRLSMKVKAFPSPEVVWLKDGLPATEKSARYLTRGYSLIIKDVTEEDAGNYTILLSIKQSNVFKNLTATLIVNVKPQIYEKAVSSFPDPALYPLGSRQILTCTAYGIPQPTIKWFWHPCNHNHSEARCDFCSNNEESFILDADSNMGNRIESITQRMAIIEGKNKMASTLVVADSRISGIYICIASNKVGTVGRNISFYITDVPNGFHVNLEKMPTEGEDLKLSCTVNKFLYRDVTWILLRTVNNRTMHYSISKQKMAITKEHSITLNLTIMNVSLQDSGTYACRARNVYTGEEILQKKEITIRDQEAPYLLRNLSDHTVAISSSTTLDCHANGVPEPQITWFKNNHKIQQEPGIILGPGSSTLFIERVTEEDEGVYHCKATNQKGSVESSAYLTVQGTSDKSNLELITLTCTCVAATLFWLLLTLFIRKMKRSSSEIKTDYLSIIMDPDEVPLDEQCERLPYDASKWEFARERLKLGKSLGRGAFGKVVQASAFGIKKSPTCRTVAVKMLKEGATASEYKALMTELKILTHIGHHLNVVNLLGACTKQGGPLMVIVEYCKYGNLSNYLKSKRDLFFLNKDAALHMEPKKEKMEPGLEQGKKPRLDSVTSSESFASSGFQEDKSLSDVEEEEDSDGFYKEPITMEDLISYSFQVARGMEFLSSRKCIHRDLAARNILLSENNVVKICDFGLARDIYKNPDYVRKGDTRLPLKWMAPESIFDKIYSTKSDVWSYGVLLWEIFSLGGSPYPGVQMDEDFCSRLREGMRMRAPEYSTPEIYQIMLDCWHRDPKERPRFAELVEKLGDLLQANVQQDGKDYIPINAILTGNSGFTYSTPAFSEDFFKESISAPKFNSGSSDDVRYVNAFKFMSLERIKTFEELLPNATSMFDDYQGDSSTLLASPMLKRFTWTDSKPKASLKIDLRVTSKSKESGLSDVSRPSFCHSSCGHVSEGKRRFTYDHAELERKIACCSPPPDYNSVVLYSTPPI
# [5] = target: Vascular endothelial growth factor receptor 1 (Homo sapiens) (UniProt P17948); details: at 1 µM
# [6] = target: Receptor-type tyrosine-protein kinase FLT3 (Homo sapiens) (UniProt P36888); details: at 0.1 µM
# [7] = target: Receptor-type tyrosine-protein kinase FLT3 (Homo sapiens) (UniProt P36888); details: at 1 µM
# [8] = target: Non-receptor tyrosine-protein kinase TYK2 (Homo sapiens) (UniProt P29597); details: at 1 µM;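 note: values are mean percent inhibition of TYK2 kinase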
# [9] = target: T1, Tyrosine-protein kinase receptor TYRO3 (Homo sapiens) (UniProt Q06418); details: at 0.1 µM
# T1 sequence (whole entry): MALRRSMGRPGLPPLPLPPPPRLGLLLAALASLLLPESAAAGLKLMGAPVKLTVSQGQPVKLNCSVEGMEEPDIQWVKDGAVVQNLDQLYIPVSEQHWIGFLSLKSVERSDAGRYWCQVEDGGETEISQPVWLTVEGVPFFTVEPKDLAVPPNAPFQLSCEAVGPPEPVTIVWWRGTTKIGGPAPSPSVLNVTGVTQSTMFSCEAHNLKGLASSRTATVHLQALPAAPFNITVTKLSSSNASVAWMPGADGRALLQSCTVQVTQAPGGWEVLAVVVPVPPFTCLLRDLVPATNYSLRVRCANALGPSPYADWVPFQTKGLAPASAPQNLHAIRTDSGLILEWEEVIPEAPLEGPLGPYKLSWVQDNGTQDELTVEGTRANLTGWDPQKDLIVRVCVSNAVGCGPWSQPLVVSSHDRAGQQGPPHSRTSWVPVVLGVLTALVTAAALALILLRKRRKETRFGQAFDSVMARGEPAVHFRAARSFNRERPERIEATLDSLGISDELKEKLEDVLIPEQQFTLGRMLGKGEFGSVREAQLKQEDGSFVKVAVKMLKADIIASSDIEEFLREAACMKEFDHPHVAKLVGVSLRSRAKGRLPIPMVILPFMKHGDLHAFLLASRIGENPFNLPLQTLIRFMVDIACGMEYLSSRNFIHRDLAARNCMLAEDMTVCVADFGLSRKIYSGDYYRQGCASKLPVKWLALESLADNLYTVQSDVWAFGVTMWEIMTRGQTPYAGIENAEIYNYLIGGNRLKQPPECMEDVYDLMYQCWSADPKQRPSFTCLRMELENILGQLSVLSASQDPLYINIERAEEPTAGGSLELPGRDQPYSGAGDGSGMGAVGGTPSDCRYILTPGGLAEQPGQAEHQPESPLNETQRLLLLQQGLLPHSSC
# [10] = target: T1, Tyrosine-protein kinase receptor TYRO3 (Homo sapiens); details: at 1 µM
# [11] = target: Tyrosine-protein kinase Yes (Homo sapiens) (UniProt P07947); details: at 0.1 µM
# Chain of Tyrosine-protein kinase Yes (Homo sapiens) (P07947 2-543 limits assumed): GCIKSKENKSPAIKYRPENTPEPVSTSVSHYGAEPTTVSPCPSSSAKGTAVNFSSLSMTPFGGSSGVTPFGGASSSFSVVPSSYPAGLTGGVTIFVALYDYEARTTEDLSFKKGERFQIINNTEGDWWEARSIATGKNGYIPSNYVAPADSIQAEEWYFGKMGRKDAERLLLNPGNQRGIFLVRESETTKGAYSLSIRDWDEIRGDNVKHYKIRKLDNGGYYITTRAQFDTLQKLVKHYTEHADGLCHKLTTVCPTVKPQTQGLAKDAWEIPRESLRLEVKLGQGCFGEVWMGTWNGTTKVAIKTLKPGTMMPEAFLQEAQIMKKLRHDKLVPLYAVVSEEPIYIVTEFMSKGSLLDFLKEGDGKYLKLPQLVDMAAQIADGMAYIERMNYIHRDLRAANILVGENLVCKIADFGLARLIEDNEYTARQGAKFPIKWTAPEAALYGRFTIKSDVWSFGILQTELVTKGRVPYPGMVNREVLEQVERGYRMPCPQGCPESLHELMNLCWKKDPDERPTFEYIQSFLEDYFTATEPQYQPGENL
# [12] = target: Tyrosine-protein kinase Yes (Homo sapiens) (UniProt P07947); details: at 1 µM
# [13] = target: T2, Tyrosine-protein kinase ZAP-70 (Homo sapiens) (UniProt P43403); details: at 0.1 µM
# T2 sequence (whole entry): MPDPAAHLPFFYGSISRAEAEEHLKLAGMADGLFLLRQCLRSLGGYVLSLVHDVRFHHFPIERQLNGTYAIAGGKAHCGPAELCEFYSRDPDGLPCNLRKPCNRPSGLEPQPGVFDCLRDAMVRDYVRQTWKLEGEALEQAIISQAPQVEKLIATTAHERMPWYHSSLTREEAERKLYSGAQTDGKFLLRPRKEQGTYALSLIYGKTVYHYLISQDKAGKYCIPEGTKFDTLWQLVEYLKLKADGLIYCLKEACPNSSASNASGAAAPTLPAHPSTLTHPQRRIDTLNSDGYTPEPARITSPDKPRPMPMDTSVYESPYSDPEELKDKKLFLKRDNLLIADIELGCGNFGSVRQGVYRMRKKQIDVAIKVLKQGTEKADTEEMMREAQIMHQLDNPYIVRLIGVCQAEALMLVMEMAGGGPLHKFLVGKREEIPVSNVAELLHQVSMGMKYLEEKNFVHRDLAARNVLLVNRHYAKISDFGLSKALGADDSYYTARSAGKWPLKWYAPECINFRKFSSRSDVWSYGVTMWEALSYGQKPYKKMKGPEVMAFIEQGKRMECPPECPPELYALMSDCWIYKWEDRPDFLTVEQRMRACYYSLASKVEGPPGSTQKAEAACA
# [14] = target: T2, Tyrosine-protein kinase ZAP-70 (Homo sapiens); details: at 1 µM
# [15] = target: Serine/threonine-protein kinase B-raf (Homo sapiens) (UniProt P15056); details: at 0.1 µM
# Chain of Serine/threonine-protein kinase B-raf (Homo sapiens) (P15056 whole entry): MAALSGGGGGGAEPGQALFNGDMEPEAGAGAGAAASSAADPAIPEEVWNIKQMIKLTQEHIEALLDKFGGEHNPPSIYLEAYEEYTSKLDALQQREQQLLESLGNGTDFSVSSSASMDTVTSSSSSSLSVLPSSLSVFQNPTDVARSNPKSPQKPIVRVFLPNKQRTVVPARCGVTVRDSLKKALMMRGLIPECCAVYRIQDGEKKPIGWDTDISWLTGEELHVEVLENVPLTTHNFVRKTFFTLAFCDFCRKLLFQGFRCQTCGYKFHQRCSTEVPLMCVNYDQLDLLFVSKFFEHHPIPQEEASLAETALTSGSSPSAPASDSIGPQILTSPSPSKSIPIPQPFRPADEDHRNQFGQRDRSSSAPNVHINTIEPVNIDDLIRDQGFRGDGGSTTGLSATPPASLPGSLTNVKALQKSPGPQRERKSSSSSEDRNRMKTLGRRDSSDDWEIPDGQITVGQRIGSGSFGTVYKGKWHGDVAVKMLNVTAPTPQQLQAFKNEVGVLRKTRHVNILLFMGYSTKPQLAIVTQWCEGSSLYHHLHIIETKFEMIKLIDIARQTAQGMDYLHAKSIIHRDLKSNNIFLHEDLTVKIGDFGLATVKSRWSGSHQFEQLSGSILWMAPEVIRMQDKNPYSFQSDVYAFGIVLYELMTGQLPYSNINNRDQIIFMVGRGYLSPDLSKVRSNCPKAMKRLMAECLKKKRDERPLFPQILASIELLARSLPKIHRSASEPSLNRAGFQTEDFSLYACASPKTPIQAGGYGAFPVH
# [16] = target: Serine/threonine-protein kinase B-raf (Homo sapiens) (UniProt P15056); details: at 1 µM
# [17] = test system: Serine/threonine-protein kinase B-raf (Homo sapiens), P15056 [V600E]; details: at 0.1 µM
# Chain of Serine/threonine-protein kinase B-raf (Homo sapiens), P15056 [V600E] (P15056 whole entry V600E): as the sequence (P15056 whole entry) above, with V600E counted along it
# [18] = test system: Serine/threonine-protein kinase B-raf (Homo sapiens), P15056 [V600E]; details: at 1 µM
# [19] = target: RAF proto-oncogene serine/threonine-protein kinase (Homo sapiens) (UniProt P04049); details: at 0.1 µM;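 note: values are mean CRAF kinase inhibition from profiling of the GSK Published Kinase Inhibitor Set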
# Chain of RAF proto-oncogene serine/threonine-protein kinase (Homo sapiens) (P04049 whole entry): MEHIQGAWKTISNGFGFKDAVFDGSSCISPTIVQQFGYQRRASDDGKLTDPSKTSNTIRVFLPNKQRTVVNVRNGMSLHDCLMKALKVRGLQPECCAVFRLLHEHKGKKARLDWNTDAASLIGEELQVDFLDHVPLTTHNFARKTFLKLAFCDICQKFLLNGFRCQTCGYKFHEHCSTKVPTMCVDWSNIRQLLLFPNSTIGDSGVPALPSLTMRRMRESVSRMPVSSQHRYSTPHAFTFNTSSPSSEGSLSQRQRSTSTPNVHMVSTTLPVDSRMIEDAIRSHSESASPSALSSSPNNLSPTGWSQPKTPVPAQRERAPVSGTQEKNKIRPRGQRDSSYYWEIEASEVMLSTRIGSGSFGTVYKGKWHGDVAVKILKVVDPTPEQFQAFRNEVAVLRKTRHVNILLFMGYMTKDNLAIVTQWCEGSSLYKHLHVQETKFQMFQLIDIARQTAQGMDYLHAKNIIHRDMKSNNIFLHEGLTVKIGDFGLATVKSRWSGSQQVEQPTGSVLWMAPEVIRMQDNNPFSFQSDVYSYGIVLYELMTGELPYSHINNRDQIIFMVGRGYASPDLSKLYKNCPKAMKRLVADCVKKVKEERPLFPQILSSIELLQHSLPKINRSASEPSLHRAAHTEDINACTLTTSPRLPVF
# [20] = test system: T3, Receptor-type tyrosine-protein kinase FLT3 (Homo sapiens), P36888 [D835Y]; details: at 0.1 µM
# T3 sequence (whole entry): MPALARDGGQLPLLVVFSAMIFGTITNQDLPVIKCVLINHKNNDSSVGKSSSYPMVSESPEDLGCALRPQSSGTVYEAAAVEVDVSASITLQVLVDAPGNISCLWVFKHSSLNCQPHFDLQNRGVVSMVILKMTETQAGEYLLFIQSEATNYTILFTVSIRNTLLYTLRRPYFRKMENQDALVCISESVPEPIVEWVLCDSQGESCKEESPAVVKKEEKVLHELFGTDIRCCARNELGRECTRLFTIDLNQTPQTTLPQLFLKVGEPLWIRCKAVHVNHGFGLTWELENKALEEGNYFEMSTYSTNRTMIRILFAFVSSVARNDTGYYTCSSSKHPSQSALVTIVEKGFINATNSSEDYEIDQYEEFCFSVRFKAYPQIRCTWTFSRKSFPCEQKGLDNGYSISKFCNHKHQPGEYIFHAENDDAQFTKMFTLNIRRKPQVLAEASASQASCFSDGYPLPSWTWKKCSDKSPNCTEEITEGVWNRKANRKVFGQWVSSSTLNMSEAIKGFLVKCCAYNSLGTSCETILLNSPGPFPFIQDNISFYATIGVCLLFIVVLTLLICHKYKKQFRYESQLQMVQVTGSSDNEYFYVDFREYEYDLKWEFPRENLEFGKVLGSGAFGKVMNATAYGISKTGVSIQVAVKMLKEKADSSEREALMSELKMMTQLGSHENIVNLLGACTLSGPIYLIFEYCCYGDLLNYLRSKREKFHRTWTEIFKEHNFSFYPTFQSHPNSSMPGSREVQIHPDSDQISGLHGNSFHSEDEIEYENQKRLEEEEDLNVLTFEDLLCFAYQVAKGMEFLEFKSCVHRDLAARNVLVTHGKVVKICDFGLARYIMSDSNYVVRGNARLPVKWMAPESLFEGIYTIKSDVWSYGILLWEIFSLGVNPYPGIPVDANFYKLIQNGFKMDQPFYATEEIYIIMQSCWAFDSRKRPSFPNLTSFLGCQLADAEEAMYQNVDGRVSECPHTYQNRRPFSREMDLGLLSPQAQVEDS
# Chain of Tyrosine-protein kinase Fgr (Homo sapiens) (P09769 2-529 limits assumed): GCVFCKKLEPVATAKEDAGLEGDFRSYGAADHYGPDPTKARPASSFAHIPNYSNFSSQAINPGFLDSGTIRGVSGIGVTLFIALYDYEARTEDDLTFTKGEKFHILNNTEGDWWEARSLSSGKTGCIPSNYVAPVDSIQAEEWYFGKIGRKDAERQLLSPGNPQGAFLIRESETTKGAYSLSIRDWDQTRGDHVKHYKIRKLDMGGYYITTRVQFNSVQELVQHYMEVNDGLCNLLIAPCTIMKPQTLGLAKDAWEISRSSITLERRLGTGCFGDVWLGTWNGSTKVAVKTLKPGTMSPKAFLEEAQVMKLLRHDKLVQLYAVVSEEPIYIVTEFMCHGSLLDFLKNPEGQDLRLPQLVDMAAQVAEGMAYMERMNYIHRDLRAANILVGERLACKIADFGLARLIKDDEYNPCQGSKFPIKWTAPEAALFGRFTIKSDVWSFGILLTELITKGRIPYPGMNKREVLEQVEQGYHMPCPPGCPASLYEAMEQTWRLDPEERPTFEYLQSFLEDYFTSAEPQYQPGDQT
# Chain of Fibroblast growth factor receptor 4 (Homo sapiens) (P22455 22-802 limits assumed): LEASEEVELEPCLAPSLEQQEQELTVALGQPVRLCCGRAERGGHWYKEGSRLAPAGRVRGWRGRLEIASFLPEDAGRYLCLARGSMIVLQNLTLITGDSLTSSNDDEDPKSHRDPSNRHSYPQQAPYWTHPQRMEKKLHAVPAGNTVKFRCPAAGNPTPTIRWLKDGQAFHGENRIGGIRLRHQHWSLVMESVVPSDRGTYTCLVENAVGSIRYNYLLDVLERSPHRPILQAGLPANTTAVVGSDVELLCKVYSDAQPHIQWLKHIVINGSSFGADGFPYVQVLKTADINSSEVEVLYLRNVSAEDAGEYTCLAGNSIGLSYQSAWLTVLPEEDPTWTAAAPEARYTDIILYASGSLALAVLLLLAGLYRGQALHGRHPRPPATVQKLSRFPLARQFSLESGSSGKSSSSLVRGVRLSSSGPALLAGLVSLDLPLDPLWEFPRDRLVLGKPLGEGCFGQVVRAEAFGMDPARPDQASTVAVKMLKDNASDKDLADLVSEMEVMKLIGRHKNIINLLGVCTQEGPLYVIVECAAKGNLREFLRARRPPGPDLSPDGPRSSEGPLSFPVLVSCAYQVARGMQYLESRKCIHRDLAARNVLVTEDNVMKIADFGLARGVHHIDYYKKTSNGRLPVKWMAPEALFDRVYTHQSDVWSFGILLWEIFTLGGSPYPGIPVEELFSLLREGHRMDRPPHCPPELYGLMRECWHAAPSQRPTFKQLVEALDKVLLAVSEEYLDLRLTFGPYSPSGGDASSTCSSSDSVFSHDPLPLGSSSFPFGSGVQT
Structure (SMILES),inhibition [1],inhibition [2],inhibition [3],inhibition [4],inhibition [5],inhibition [6],inhibition [7],inhibition [8],inhibition [9],inhibition [10],inhibition [11],inhibition [12],inhibition [13],inhibition [14],inhibition [15],inhibition [16],inhibition [17],inhibition [18],inhibition [19],inhibition [20]
CCOc1ccc2c(-c3ccnc(Nc4cccc(C(F)(F)F)c4)n3)cnn2n1,-0.95%,2.53%,5.2%,-0.98%,1.9%,-0.37%,5.14%,0%,0.79%,2.7%,0.08%,3.08%,0.89%,2.78%,3.46%,1.64%,3.04%,0.8%,-2.28%,
CS(=O)(=O)CCNCc1coc(-c2ccc3ncnc(Nc4ccc(OCc5ccccc5)cc4)c3c2)c1,1.09%,3.94%,14.9%,3.16%,2.3%,3.27%,9.61%,0.61%,2.35%,2.91%,4.14%,26.2%,1.16%,2.06%,3.09%,6.31%,3.49%,3.25%,2.12%,-1.74%
CN(C)CCOc1ccc(-c2nc(-c3ccncc3)c(-c3ccc4c(c3)CC/C4=N\O)[nH]2)cc1,0.44%,2.2%,5.88%,2.37%,2.95%,2.67%,2.62%,-5.49%,3.44%,5.27%,3.06%,16.4%,-1.98%,,63.5%,88.8%,72.2%,90.1%,12.5%,1.65%
COc1cc(Nc2nccc(Nc3ccc4c(C)n[nH]c4c3)n2)cc(OC)c1OC,2.48%,18.2%,57.5%,38.3%,88%,57.8%,90.3%,33.3%,5.01%,27.9%,28.4%,70.7%,9.11%,32.7%,1.16%,9.2%,2.09%,7%,-7.99%,52.4%
COC(=O)Nc1nc2ccc(Oc3ccc(NC(=O)Nc4cccc(Cl)c4)cc3)cc2[nH]1,-0.03%,2.28%,4.23%,28.6%,56.8%,21.1%,57.2%,-0.96%,3.45%,11%,0.67%,2.42%,0.78%,2.42%,6.07%,17.1%,6.79%,15.1%,-4.01%,-4.92%
CCCN1CCC(c2ccc(Nc3nc(Nc4cc(F)ccc4C(N)=O)c4cc[nH]c4n3)c(OC)c2)CC1,12.4%,6.28%,7.49%,0.21%,0.37%,4.46%,20.3%,-2.78%,3.47%,18.4%,5.76%,19.3%,,29.3%,9.61%,37.6%,10.1%,37.4%,7.25%,6.01%
Fc1cccc(COc2ccc(Nc3ncnc4sc(-c5ccco5)cc34)cc2Cl)c1,-0.7%,3.8%,8.35%,2.39%,2.46%,,4.08%,-1.9%,5.86%,1.85%,1.73%,4.21%,0.85%,2.41%,6.56%,5.32%,4.59%,3.4%,-0.33%,-8.41%
CCn1c(-c2nonc2N)nc2cnc(Oc3cccc(NC(=O)c4ccc(N(C)C)cc4)c3)cc21,-0.05%,0.55%,,2.13%,4.41%,0.6%,1.09%,-0.04%,0.1%,0.87%,0.93%,2.45%,1.81%,2.72%,1.95%,5.71%,2.62%,6.32%,0.85%,-1.65%
Fc1ccc(-c2cc(-c3c[nH]nc3-c3ccccn3)ccn2)cc1,-0.52%,5.85%,3.11%,1.1%,1.96%,2.44%,2.5%,-4.52%,3.67%,5.06%,5.64%,9.04%,2.71%,2.35%,6.7%,8.05%,9.04%,6.61%,0.68%,-6.21%
CC(C)COC(=O)c1ccc2c(c1)/C(=C/Nc1ccc(S(N)(=O)=O)cc1)C(=O)N2,2.26%,4.59%,32%,4.68%,39.4%,,56%,4.42%,0.69%,17%,0.49%,22.1%,-2.35%,1.21%,2.66%,32.8%,1.68%,34%,-3.89%,58.7%
COc1ccc(-c2oc3ncnc(N)c3c2-c2ccc(NC(=O)Nc3cc(C(F)(F)F)ccc3F)cc2)cc1,48.5%,17%,61%,47.8%,96.7%,22.1%,,0.14%,8.25%,49.4%,15.7%,80.1%,0.23%,4.77%,6.96%,19.6%,8.1%,23.9%,2.02%,12.7%
COc1ccc(-c2nn3ncccc3c2-c2ccnc(Nc3ccc4c(c3)OCCO4)n2)cc1,1.91%,47.9%,79.8%,4.09%,26.8%,-1.66%,-0.57%,-1.85%,-0.58%,9.92%,79.3%,95.8%,,-0.83%,2.67%,5.07%,1.25%,4.88%,-0.5%,-7.3%
CCNC(=O)O[C@H]1CN[C@H](C#Cc2cc3ncnc(Nc4ccc(OCc5cccc(F)c5)c(Cl)c4)c3s2)C1,-0.06%,1.28%,1.88%,2.51%,1.26%,2.06%,2.34%,-3.06%,2.91%,1.4%,1.68%,-0.6%,-3.39%,-3.28%,4.28%,4.49%,2.44%,2.23%,-0.64%,3.08%
COc1ccc2c(-c3ccnc(Nc4cccc(OC(F)(F)F)c4)n3)cnn2n1,0.68%,5.29%,7.16%,1.57%,7.39%,3.4%,14.3%,-2.09%,4.51%,7.73%,2.47%,6.34%,0.87%,3.62%,6.94%,7.89%,5.16%,6.12%,1.54%,3.59%
